We go through seven compounds from paper PMC11062922 (Nature Chemical Biology, 2023).

Common to all, as to set-up: species or system human, MV4-11 + K-562 + COLO205 + SK-N-BE2 + OVCAR-8
The test system of test [1] is CLK1. The note with it: read-out: apparent Kd, compound concentrations: 100 nM and 1000 nM (sheet 'Samples'), n = 1.
In test [2] the test system is CLK4. The note with it: read-out: apparent Kd, compound concentrations: 100 nM and 1000 nM (sheet 'Samples'), n = 1.
Test [3] deals with CSNK2A1;CSNK2A3. As to conditions: read-out: apparent Kd, compound concentrations: 100 nM and 1000 nM (sheet 'Samples'), n = 1.
The test system of test [4] is CSNK2A2. As to conditions: read-out: apparent Kd; compound concentrations: 100 nM and 1000 nM (sheet 'Samples'), CATDS: 0.363288777813424; n = 1.
Test [5] relates to DYRK1A. The note with it: read-out: apparent Kd, compound concentrations: 100 nM and 1000 nM (sheet 'Samples'), n = 1.
Test [6] relates to CDK7. The note with it: read-out: apparent Kd; compound concentrations: 100 nM and 1000 nM (sheet 'Samples'), CATDS: 5.1614283275692202E-2; n = 1.
The test system of test [7] is CDK9. As to conditions: read-out: apparent Kd, n = 1.
The test system of test [8] is CDKL5. The note with it: read-out: apparent Kd, compound concentrations: 100 nM and 1000 nM (sheet 'Samples'), n = 1.
In test [9] the test system is ERCC2. As to conditions: read-out: apparent Kd; compound concentrations: 100 nM and 1000 nM (sheet 'Samples'), CATDS: 5.1102609842245399E-2; n = 1.
For test [10], the system named is FLT3. The note with it: read-out: apparent Kd; compound concentrations: 100 nM and 1000 nM (sheet 'Samples'), CATDS: 7.2287914746840001E-2; n = 1.
Test [11] has as its system GSK3A. The note with it: read-out: apparent Kd; compound concentrations: 100 nM and 1000 nM (sheet 'Samples'), CATDS: 6.4716553061548596E-2; n = 1.
The test system of test [12] is GSK3B. As to conditions: read-out: apparent Kd; compound concentrations: 100 nM and 1000 nM (sheet 'Samples'), CATDS: 9.1324175022244006E-2; n = 1.
Test [13] deals with ICK. The note with it: read-out: apparent Kd; compound concentrations: 100 nM and 1000 nM (sheet 'Samples'), CATDS: 7.1869443211344197E-2; n = 1.
Test [14] has as its system PIP4K2C. The note with it: read-out: apparent Kd, compound concentrations: 100 nM and 1000 nM (sheet 'Samples'), n = 1.
In test [15] the test system is TGFBR2. The note with it: read-out: apparent Kd; compound concentrations: 100 nM and 1000 nM (sheet 'Samples'), CATDS: 0.19336486168442599; n = 1.
The subject of test [16] is CSNK1D. As to conditions: read-out: apparent Kd; compound concentrations: 100 nM and 1000 nM (sheet 'Samples'), CATDS: 3.8251361436103803E-2; n = 1.
In test [17] the test system is CSNK1E. The note with it: read-out: apparent Kd; compound concentrations: 100 nM and 1000 nM (sheet 'Samples'), CATDS: 3.6903644151272202E-2; n = 1.
Test [18] relates to CSNK1G1. The note with it: read-out: apparent Kd; compound concentrations: 100 nM and 1000 nM (sheet 'Samples'), CATDS: 3.9062620233065198E-2; n = 1.
For test [19], the system named is EIF2AK1. As to conditions: read-out: apparent Kd; compound concentrations: 100 nM and 1000 nM (sheet 'Samples'), CATDS: 5.2303665150266299E-2; n = 1.
In test [20] the test system is GAK. The note with it: read-out: apparent Kd; compound concentrations: 100 nM and 1000 nM (sheet 'Samples'), CATDS: 7.9054270069147406E-2; n = 1.
Test [21] relates to MAPK10. The note with it: read-out: apparent Kd; compound concentrations: 100 nM and 1000 nM (sheet 'Samples'), CATDS: 6.4300767582532795E-2; n = 1.
In test [22] the test system is MAPK8. The note with it: read-out: apparent Kd; compound concentrations: 100 nM and 1000 nM (sheet 'Samples'), CATDS: 0.19867179384424899; n = 1.
Test [23] relates to MAPK9. As to conditions: read-out: apparent Kd; compound concentrations: 100 nM and 1000 nM (sheet 'Samples'), CATDS: 7.8815653035512301E-2; n = 1.
In test [24] the test system is NUAK1. As to conditions: read-out: apparent Kd; compound concentrations: 100 nM and 1000 nM (sheet 'Samples'), CATDS: 4.4301419887818799E-2; n = 1.
For test [25], the system named is PTK2B. The note with it: read-out: apparent Kd; compound concentrations: 100 nM and 1000 nM (sheet 'Samples'), CATDS: 4.7862573300624302E-2; n = 1.
The subject of test [26] is PTK2. The note with it: read-out: apparent Kd; compound concentrations: 100 nM and 1000 nM (sheet 'Samples'), CATDS: 4.8653444665563698E-2; n = 1.
The test system of test [27] is RPS6KA1. As to conditions: read-out: apparent Kd; compound concentrations: 100 nM and 1000 nM (sheet 'Samples'), CATDS: 4.3998663303794899E-2; n = 1.
Test [28] deals with TNK1. As to conditions: read-out: apparent Kd; compound concentrations: 100 nM and 1000 nM (sheet 'Samples'), CATDS: 9.9368831187406595E-2; n = 1.
Test [29] concerns TTK. As to conditions: read-out: apparent Kd; compound concentrations: 100 nM and 1000 nM (sheet 'Samples'), CATDS: 7.5031677714786096E-2; n = 1.
Test [30] has as its system PRKAG2. As to conditions: read-out: apparent Kd; compound concentrations: 100 nM and 1000 nM (sheet 'Samples'), CATDS: 0.49360231247915698; n = 1.
The subject of test [31] is CDK6. As to conditions: read-out: apparent Kd; compound concentrations: 100 nM and 1000 nM (sheet 'Samples'), CATDS: 0.50989905801732505; n = 1.
Test [32] concerns PIM2. As to conditions: read-out: apparent Kd; compound concentrations: 100 nM and 1000 nM (sheet 'Samples'), CATDS: 0.49047797816886901; n = 1.
The test system of test [33] is NEK3. As to conditions: read-out: apparent Kd; compound concentrations:100 nM and 1000 nM (sheet 'Samples'); n = 1.
In test [34] the test system is TESK1. The note with it: read-out: apparent Kd; compound concentrations: 100 nM and 1000 nM (sheet 'Samples'), CATDS: 0.50795455679108803; n = 1.

Like-named read-outs stand apart in the source and are kept apart here.

`CCOc1ccccc1CCNC1=NC(=O)/C(=C/c2ccc3ncccc3c2)S1` [RO4503314-000]: the potency estimated from few doses is 469 nM in [1] (CATDS: 0.17433508542258599); 505 nM in test [2] (CATDS: 0.16932447657893401); 246 nM in test [3] (CATDS: 0.234359592666399); 118 nM in [4]; 615 nM in test [5] (CATDS: 0.15776551091334201).

Turning to `FC(F)(F)c1cc(Br)cc(Nc2nccc(-c3cnn4ncccc34)n2)c1` [GW810578X], the potency estimated from few doses is 1740 nM in test [6]; 461 nM in test [7] (compound concentrations: 100 nM and 1000 nM (sheet 'Samples'), CATDS: 7.5250343499568897E-2); 127 nM in [8] (CATDS: 0.13413982703885399); 72.6 nM in [1] (CATDS: 0.18636177679303401); 82 nM in test [2] (CATDS: 0.17259551294748199); 1410 nM in test [5] (CATDS: 5.4131433130879598E-2). Also, the potency estimated from few doses in test [9] is 1830 nM; in test [10], 516 nM; in test [11] it was 724 nM; in test [12] it was 282 nM; in [13], 525 nM; in [14] (CATDS: 4.9119421247087701E-2), 2250 nM. The potency estimated from few doses in test [15] is 68.5 nM.

Regarding `CCCN1CCC=C(c2ccc(Nc3nc(Nc4ccccc4C(N)=O)c4cc[nH]c4n3)c(C)c2)C1` [GSK994854A], the potency estimated from few doses in test [1] (CATDS: 7.5926373911313003E-2) is 392 nM; in test [2] (CATDS: 5.3158030493379999E-2) it was 801 nM; in test [16], 2010 nM; in [17], 2300 nM; in test [18], 1870 nM; in test [3] (CATDS: 3.8692946827206802E-2), 1930 nM. In addition, the potency estimated from few doses in [5] (CATDS: 3.9869758928983597E-2) was 1740 nM; in test [19], 831 nM; in [20] it was 365 nM; in test [21] it was 535 nM; in [22] it was 94 nM; in test [23], 367 nM. The potency estimated from few doses in [24] was 1270 nM; in test [14] (CATDS: 4.1544409686620098E-2) it was 1530 nM; in [25], 1030 nM; in [26], 989 nM; in [27] it was 1290 nM; in test [28] it was 250 nM. Also, in test [29], the potency estimated from few doses was 400 nM.

In the case of `COc1ccc(Nc2nccc(N3CCC(NC(=O)Nc4cc(C)ccc4C)C3)n2)cc1` (stereo not drawn) [GSK1379741A], the potency estimated from few doses was 1860 nM in test [8] (CATDS: 0.50656570893737995) and 1960 nM in [30].

In the case of `O=C(Nc1n[nH]c2cc(-c3ccccc3F)ccc12)C1CC1` [SB-733371], the potency estimated from few doses is 1670 nM in test [31] and 1800 nM in [32].

For the compound `Nc1n[nH]c2cnc(-c3ccccc3)cc12` [SB-642124-AAA], the potency estimated from few doses is 1400 nM in test [7] (compound concentrations:100 nM and 1000 nM (sheet 'Samples')); 1820 nM in [33].

Consider `CCn1c(-c2c(N)noc2C)nc2cnccc21` [SB-737856], for which the values for the potency estimated from few doses in [8] (CATDS: 0.49229073825052599) and in [34] were 1930 nM and 1820 nM, respectively.
